Assay outcomes deposited in PubChem by National Center for Advancing Translational Sciences (NCATS).
Shown are actives, neighbours in structure and some others; about 19% of the full set was active somewhere.
DT40 TDP1 no CPT: qHTS for Inhibitors of human tyrosyl-DNA phosphodiesterase 1 (TDP1): qHTS in cells in absence of CPT. AID 686978, 2013. 420,000 tested, 15% active. DT40 Tdp1-/- hTDP1 cells, no CPT, ATP luminescence, 48 h. Potency, µM (series often up to 46.2 µM), for the others: top-dose activity change, negative = growth inhibition, most hits filed as inhibitors; further: nearly all actives have a fitted effect of over 55% in size
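Seeded 400 DT40-hTDP1 cells/well (vehicle DMSO, no 20 nM CPT); pinned compounds; ≥48 hr at 37 °C; CellTiter-Glo luminescence as viability measure.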
HT1080 IDH1KD tx: qHTS for induction of synthetic lethality in tumor cells producing 2HG: qHTS for the HT-1080-IDH1KD cell line; Potency, µM (titrated, usually from 46.1 µM), without a hit: at the highest dose activity, negative = toxicity, actives largely listed as cytotoxic; 360,000 tested, 2% active; HT-1080 IDH1 knockdown viability, ATP luminescence, 48 h;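 further: 0% = DMSO wells and -100% = cell-free medium wells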
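Assay cells: HT-1080 with IDH1 knockdown, 750 per well, RPMI/5% FBS. Exposure: 48 h at 37 °C following 2 h pre-incubation. Read: CellTiter-Glo luminescence; fitted concentration-response, curve class assigned.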
TDP1 cell CPT: qHTS for Inhibitors of human tyrosyl-DNA phosphodiesterase 1 (TDP1): qHTS in cells in presence of CPT. chicken DT40 Tdp1-/-;hTDP1 cells + 20 nM CPT, ATP luminescence, 48 h. Potency, µM (series often up to 46.2 µM), inactives show top-dose activity change, negative = growth inhibition, usual class: inhibitors. 420,000 tested, 12% active; further: nearly all actives have a fitted effect of over 55% in size
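Chicken DT40 Tdp1-/- cells complemented with human TDP1, 400 cells/well, exposed to compounds plus 20 nM camptothecin for at least 48 h at 37 C; viability read as ATP content by CellTiter-Glo luminescence.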
HT1080NT lethal: qHTS for induction of synthetic lethality in tumor cells producing 2HG: qHTS for the HT-1080-NT fibrosarcoma cell line; 360,000 tested, 1.6% active; HT-1080-NT fibrosarcoma viability, CellTiter-Glo ATP luminescence, 48 h; AID 686970, 2013; Potency, µM (doses to about 46.1 µM), for the others: top-dose activity, negative = less viability, hits mostly cytotoxic;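 further: NT is the 2HG producing partner of a matched IDH1 knockdown line; 0% = DMSO-treated cells and -100% = media-only wells without cells; nearly all actives have a fitted effect of over 55% in size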
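Read-out is CellTiter-Glo luminescence after 10 minutes at room temperature, following 48 hours' compound treatment of HT-1080-NT cells (750 cells/well, RPMI, 5% FBS, 37 degrees C).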
KB-3-1 cytotox: qHTS assay for MDR1-selective chemotherapeutics: Primary screen using the parental adenocarcinoma cell KB-3-1 | 400,000 tested, 1.4% active | Potency, µM (doses to about 46.1 µM), hits mostly cytotoxic | KB-3-1 viability, CellTiter-Glo ATP luminescence, 72 h; further: nearly all actives have a fitted effect of over 60% in size
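Using CellTiter-Glo luminescence, growth of non-resistant KB-3-1 adenocarcinoma cells is assessed 72 h after pin-tool compound addition at 37 °C. Normalized responses across the concentration series yield fitted curves.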
KB-V1 MDR tox: qHTS assay for MDR1-selective chemotherapeutics: Primary screen using the drug-selected MDR subline cells KB-V1 | KB-V1 MDR cells viability, CellTiter-Glo, 72 h | Potency, µM (highest dose often 46.1 µM), actives largely listed as cytotoxic | 400,000 tested, 3.4% active; further: nearly all actives have a fitted effect of over 60% in size
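Drug-selected KB-V1 cells, grown in DMEM lacking phenol red with 10% FBS, receive compound titrations; after three days at 37 degrees C, surviving cell ATP is quantified by CellTiter-Glo luminescence and responses normalized and curve-fitted.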
Starred values were filed as active, the others as inactive; i = inactive; ? = inconclusive; / = no result given. The call rests on the fitted dose curve; in most records, active means well fitted curve in the direction sought with a large enough effect; inconclusive means small, poorly fitted or top-dose-only effect, or another doubt; inactive means no such curve, though single readings can be large; an effect the other way counts as inactive or inconclusive. Unless noted, on the % scale 0 is the no-effect control and ±100 the full control effect; potency means the concentration at half of the fitted maximal effect.

SMILES	DT40 TDP1 no CPT	HT1080 IDH1KD tx	TDP1 cell CPT	HT1080NT lethal	KB-3-1 cytotox	KB-V1 MDR tox
CN(C)c1ccc(/C=C/c2ccnc3ccccc23)cc1Cl	10µM*	/	?	/	?	?
CC1Cc2cc(/C=C3/SC(=S)NC3=O)ccc2O1 (stereo not drawn)	18µM*	-22%	0%	-15%	i	i
Cc1ccc(C(=O)COC(=O)c2cn(-c3ccccc3)nc2-c2ccccc2)cc1[N+](=O)[O-]	?	12%	0%	9%	i	i
CN(C)c1ccc(N=Nc2ccccc2Br)cc1	0%	-9%	-14%	-11%	i	i
CCCNC(=O)C1(C)CCN(C(=O)c2sccc2C)C1 (stereo not drawn)	2%	?	1%	16%	i	i
Nc1ccc2c(c1)C(=O)C(=O)c1ccccc1-2	0.92µM*	?	0.65µM*	4.6µM*	2.9µM*	4.6µM*
CCOC(=O)Cn1c(CN2CCc3ccccc3C2)nc2c1c(=O)n(C)c(=O)n2C	4.6µM*	2%	4.1µM*	0%	i	i
Cc1cccc(/C=N/Nc2ccc3ccccc3n2)c1	29µM*	-3%	-78%	-6%	i	i
Cn1c(CC(=O)Nc2ccccc2F)nnc1SCC(=O)NC1=NCCS1	-20%	6%	?	?	i	i
CCS(=O)(=O)c1ncc(Cl)c(C(=O)N(Cc2ccccc2)c2ccc(OC)cc2)n1	0.65µM*	/	1µM*	/	/	/
Cc1ccc(-n2c(SCC3CCCCO3)nnc2-c2ccco2)cc1 (stereo not drawn)	?	?	?	-19%	?	21µM*
CCOc1ccc(NC(=O)c2ccc3c(c2)nnn3C2CCCC2)cc1	?	/	-26%	/	i	i
CCCCCCCCN1C(=O)[C@H](CC(=O)NCc2ccc(OC)c(OC)c2)C[C@@]2(C(=O)OCC)CCC=C12	21µM*	?	?	?	i	?
CC(C)c1ccc(NC(=O)COC(=O)[C@@H]2CCCN2C(=O)c2cccs2)cc1	7%	4%	-12%	3%	i	?
O=C(Nc1ccccc1-c1cn2c(CN3CCNCC3)csc2n1)c1cnc2ccccc2n1	5.6µM*	/	3.5µM*	/	i	?
COc1cc(SC)ccc1C(=O)OCC(=O)N1CCCC1	2%	9%	9%	20%	i	?
O=[N+]([O-])c1ccc(CSc2ccc(S(=O)(=O)N3CCOCC3)cn2)cc1	?	-10%	?	-1%	i	?
CS(=O)(=O)NCCCNc1ccc(Cl)cc1[N+](=O)[O-]	-24%	1%	-5%	3%	i	i
COCCNC(=O)Nc1ccc2c(c1)N(C)C(=O)c1ccccc1S2	-12%	0%	9%	-5%	i	i
Cc1cc(NCCc2ccccc2F)n2ncnc2n1	?	-6%	0%	0%	i	?
O=C(c1[nH]c(C(F)(F)F)nc1-c1ccccc1)N1CCN(c2ccncc2)CC1	-10%	23%	3%	18%	i	i
COc1ccc(-c2noc(C3CCCN(C(=O)c4ccccc4OC)C3)n2)cc1OC (stereo not drawn)	?	-23%	?	-3%	i	i
CCc1ccc(NC(=O)CCCc2nc(-c3ccco3)no2)cc1	?	/	?	/	i	i
CCOc1ccccc1C(=O)Nc1ccc2nc3c(c(Nc4ccc(OC)c(OC)c4)c2c1)CCCC3	5.2µM*	/	4.1µM*	/	?	?
Cc1cccn2c(=O)c3cc(C#N)c(=NC(=O)c4ccncc4)n(CCCOC(C)C)c3nc12	16µM*	-3%	18µM*	-12%	i	i
SMILES	DT40 TDP1 no CPT	HT1080 IDH1KD tx	TDP1 cell CPT	HT1080NT lethal	KB-3-1 cytotox	KB-V1 MDR tox
COc1ccc(N2CCN(C(=O)c3ccc(CS(=O)(=O)c4ccccc4C)o3)CC2)cc1	?	?	?	-23%	i	?
CC(NC(=O)c1ccc([N+](=O)[O-])o1)C12CC3CC(CC(C3)C1)C2 (stereo not drawn)	?	?	?	18µM*	?	?
OCCN1CCN(C(=S)c2ccc(Cl)c(Cl)c2)CC1	18µM*	2%	18µM*	-2%	i	i
CS(=O)(=O)N1CCc2cc(C(=O)N3CCN(c4ccc(F)cc4)CC3)ccc21	21µM*	-2%	?	-22%	i	i
O=C(CSc1ccc(F)cc1)Nc1ccc(N2CCOCC2)c(Cl)c1	?	2%	-29%	-4%	i	i
Cc1c2cnn(CC(=O)NCc3ccc(F)cc3)c(=O)c2c(C)n1Cc1ccccc1F	16µM*	/	?	/	i	i
CCOC(=O)C1CCCN(Cc2ccc(O)c(OC)c2)C1 (stereo not drawn)	-2%	-15%	-10%	-3%	i	i
NC(COCc1ccccc1)c1csc(Nc2cc(Oc3ccccc3)ncn2)n1 (stereo not drawn)	26µM*	?	?	23µM*	i	?
CCc1nc2ccc(C(=O)N(C)CCCN(C)C)cn2c1N(C=O)CCC(C)C	-9%	6%	-16%	13%	i	i
O=[N+]([O-])c1ccc(-c2nn(-c3ccccc3)cc2/C=N/n2c(-c3ccncc3)n[nH]c2=S)cc1	18µM*	16%	?	20%	i	i
COc1ccc(-c2cc(C(=O)N(C)CC(=O)Nc3cccc(F)c3)c3ccccc3n2)cc1OC	21µM*	?	21µM*	?	i	i
